“And” between values parts separate entries of the source, which are not always exact repeats. Equal values may be shown once. This is part of a sample that, as a whole, favours compounds with a hit. Of some 83,000 tested, about 20% had one in any assay.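 Treatment: one concentration, 48 hours, 96-well format. Scoring: percent growth, with anything below 10 considered active.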 Unmarked numbers belong to inactive results. The source made the active and inactive calls.

What all share (assay): NCI-60 one-dose screen, 48 h (100 = growth as untreated, 0 = no growth, -100 = all killed)
Common to all, as to details: 10 µM unless noted

For assay [1], the system named is NCI-H23 lung.
The subject of assay [2] is NCI-H226 lung.
In assay [3] the test system is NCI-H322M lung.
For assay [4], the system named is HOP-62 NSCLC.
In assay [5] the test system is NCI-H460 lung.
Assay [6] has as its system HOP-92 NSCLC.
In assay [7] the test system is NCI-H522 lung.
Assay [8] relates to A549/ATCC NSCLC.
In assay [9] the test system is 786-0 renal.
Assay [10] has as its system DU-145 prostate.
Assay [11] concerns K-562 leukemia.
In assay [12] the test system is MALME-3M melanoma.
Assay [13] has as its system MDA-MB-231 breast.
The test system of assay [14] is RXF 393 renal.
The subject of assay [15] is SF-268 CNS.
The test system of assay [16] is SF-295 CNS.
For assay [17], the system named is SF-539 CNS.
For assay [18], the system named is UACC-257 melanoma.
Assay [19] has as its system M14 melanoma.
The subject of assay [20] is COLO 205 colon.

Turning to `O=C1C=CC(=O)N1C1c2ccccc2-c2ccccc21`, the growth in assay [1] is 98.1%; in assay [2] it was 95.6%; in assay [3], 94.6%; in assay [4], 96.3%; in [5], 96.5%; in assay [6], 67.5%. Besides, the growth in [7] is 29.4%; in assay [8], 91.4%; in [9] it was 75.2%; in assay [10], 103%; in assay [11] it was 18.5%; in [12], 90.1%. In addition, the growth in assay [13] is 97.9%; in assay [14], 80.5%; in assay [15] it was 102%; in assay [16], 99.5%; in assay [17] it was 98.3%; in assay [18] it was 85.7%. Besides, the growth in assay [19] was 96.5%.

`CN(C)c1ccc(/C=N/N=C(\C#N)[S][Sn]([Cl])([c]2ccccc2)[c]2ccccc2)cc1`: the growth was 28.6% in [1]; -69.4% (active) in assay [2]; 84.1% in [3]; 84.5% in assay [4]; 84.3% in assay [5]; -81.4% (active) in [7]. The growth in [8] is 78.3%; in assay [9], 10.8%; in [20], -51.6% (active); in assay [10], 5.62% (active); in assay [11], 3.13% (active); in assay [12] it was -50.8% (active). For the same molecule, the growth in [13] was -12.7% (active); in [14], -86.3% (active); in assay [15] it was 42.9%; in assay [16], 107%; in assay [17], -16.3% (active); in assay [18] it was 21.3%. Also, the growth in assay [19] was 4.46% (active).

For `NC(=S)N/N=C\c1nccc2c(C(F)(F)C(F)(F)C(F)(F)F)cccc12`, the growth is 9.5% (active) in [1]; -27.3% (active) in assay [2]; -1.69% (active) in [3]; -7.59% (active) in assay [4]; -25.9% (active) in assay [5]; -2.33% (active) in assay [6]. Also, the growth in assay [7] was -20.7% (active); in [8], -20.8% (active); in assay [9], -48.3% (active); in [10], 1.56% (active); in assay [11], 4.7% (active); in assay [12], -3.69% (active). In addition, the growth in assay [13] was 36.9%; in assay [14], -11.7% (active); in [15], 13%; in [16] it was 7.4% (active); in assay [17], -10.3% (active); in assay [18] it was -18.2% (active). In addition, in [19], the growth is -19.2% (active).

For the molecule `CC1SC(=S)N(c2ccc(Cl)cc2)C1=O` (configuration not stated), the growth is 104% and 92.2% in [1]; 92.9% and 97.2% in assay [2]; 89.5% and 89.8% in assay [3]; 92.4% and 92.7% in [4]; 100% and 108% in [5]; 89.8% in assay [7]. The growth in assay [8] is 93.8% and 95.7%; in [9], 91.5% and 93.1%; in assay [20], 124% and 107%; in [10], 104% and 96.3%; in assay [11], 84.1% and 78.8%; in [12], 104% and 108%. Further, the growth in [13] was 99.6% and 86.4%; in [14] it was 116%; in assay [15] it was 109% and 84.1%; in assay [16], 96% and 98.8%; in assay [17], 98.5% and 70.7%; in assay [18], 97.9%. The growth in assay [19] was 111% and 105%.

As for `Cc1cc(C(C)(CC(C)C)c2ccc(O)c(C)c2)ccc1O`, the growth in assay [1] is 108%; in assay [2], 93%; in assay [3], 94.6%; in assay [4] it was 104%; in assay [5], 104%; in assay [7], 92.6%. Further, the growth was 81.5% in [8]; 102% in assay [9]; 112% in assay [10]; 97.1% in [11]; 109% in [12]; 88% in assay [13]. Also, the growth is 93% in assay [14]; 104% in assay [15]; 97.8% in assay [16]; 96.6% in assay [17]; 84.8% in [18]; 94.2% in assay [19].

As for `O=[N+]([O-])c1ccc2c(N=Nc3ccc4ccccc4c3O)c(O)cc(S(=O)(=O)O)c2c1`, the growth was 101% in [1]; 103% in assay [2]; 65.1% in [3]; 97.5% in [4]; 102% in assay [5]; 101% in assay [6]. The growth was 105% in [7]; 103% in assay [8]; 106% in assay [9]; 104% in assay [10]; 96.3% in assay [11]; 99.9% in assay [12]. For the same molecule, the growth in [13] is 74.2%; in [14], 97%; in assay [15] it was 72.4%; in assay [16], 102%; in assay [17], 96.9%; in [18], 99.2%. Also, the growth in [19] is 80.7%.

Take `O=C(Nc1ccc(F)cc1)ON=C1CCCCC1`: the growth was 110% [100 µM] in [1]; 96.9% [100 µM] in assay [2]; 101% [100 µM] in assay [3]; 112% [100 µM] in assay [4]; 104% [100 µM] in assay [5]; 93.3% [100 µM] in [7]. The growth in assay [8] was 94.1% [100 µM]; in assay [9], 87.6% [100 µM]; in assay [10] it was 106% [100 µM]; in assay [11], 79.6% [100 µM]; in assay [12] it was 108% [100 µM]; in assay [13], 101% [100 µM]. In addition, the growth is 102% [100 µM] in assay [14]; 96.3% [100 µM] in assay [15]; 100% [100 µM] in assay [16]; 93.5% [100 µM] in assay [17]; 98.8% [100 µM] in assay [18]; 111% [100 µM] in [19].

With `O=C1NC(=O)/C(=C/C=C/c2ccccc2)S1`, the growth is 32.6% in assay [1]; 75.8% in assay [2]; 51.4% in [3]; 22.5% in [4]; 10.6% in assay [5]; 45.2% in [6]. Besides, the growth was 24.4% in assay [7]; 89.1% in assay [8]; 1.55% (active) in assay [9]; 50.3% in assay [10]; 31.1% in [11]; 60.2% in [12]. The growth in assay [13] was 82.5%; in [14], 66.3%; in assay [15] it was 31.8%; in [16], 14.3%; in assay [17], -6.41% (active); in assay [18], 45.1%. The growth in assay [19] was 12.3%.

Turning to `CCOC(=O)/C(=C\c1ccc(-c2ccccc2)cc1)C(C)=O`, the growth in assay [1] was 100%; in assay [2], 101%; in [3] it was 97.3%; in assay [4], 110%; in [5], 103%; in assay [7], 87.6%. For the same molecule, the growth is 111% in assay [8]; 105% in assay [9]; 99.3% in assay [10]; 101% in [11]; 87.1% in [12]; 112% in [13]. The growth is 95.6% in assay [14]; 91% in [15]; 102% in assay [16]; 98% in assay [17]; 120% in [18]; 94.7% in assay [19].

In the case of `CCCCCCC(C)c1ccccc1O` (configuration not stated) (tested in a mixture with another compound), the growth in [1] is 90.2%; in [2], 109%; in assay [3], 117%; in assay [4], 99%; in assay [5] it was 101%; in assay [6] it was 69.1%. Further, the growth was 105% in assay [7]; 100% in assay [8]; 108% in assay [20]; 116% in [10]; 106% in assay [11]; 106% in [12]. Moreover, the growth in [13] was 104%; in [14], 113%; in [15], 112%; in assay [16], 116%; in assay [17], 99.3%; in assay [18] it was 117%. For the same molecule, the growth in [19] is 111%.

Turning to `CC(=O)C(=Cc1ccc(C=C(C(C)=O)C(C)=O)cc1)C(C)=O`, the growth in assay [1] is 4.19% (active); in [2], -14.5% (active); in assay [3] it was 102%; in assay [4], 83.2%; in assay [5], 36.2%; in assay [7] it was -53.9% (active). The growth in assay [8] was 84.2%; in [9], 2.51% (active); in assay [20], -70.9% (active); in assay [10], 23.6%; in [11] it was 2.87% (active); in [12], -18.6% (active). Besides, the growth is -3.61% (active) in assay [13]; -58.5% (active) in assay [14]; 19.7% in [15]; 86.4% in [16]; -1.57% (active) in [17]; 19.1% in assay [18]. Also, the growth in [19] is 4.86% (active).

As for `CCCCCCCCCCCCCCNCc1ccccc1`, the growth in assay [1] is 75.7%; in assay [2], 60.1%; in assay [3], 106%; in assay [4], 94.1%; in [5], 77.4%; in [7], 75.8%. In addition, the growth in assay [8] is 108%; in assay [9], 67.8%; in [20], -40.9% (active); in [10], 81%; in [11], 23.8%; in assay [12] it was 92.6%. The growth was 54.4% in assay [13]; 82.3% in assay [14]; 94.7% in assay [15]; 97.7% in [16]; 83.2% in assay [17]; 99.4% in [18]. Also, in assay [19], the growth was 81.8%.

For `NC1=CC(=O)c2ccccc2C1=O`, the growth is 40.2% in assay [1]; 91.7% in assay [2]; 97% in assay [3]; 80.9% in [4]; 89.8% in [5]; 91.4% in assay [6]. In addition, the growth was 89.4% in assay [7]; 75.9% in assay [8]; 105% in [9]; 63.8% in assay [10]; 92.6% in assay [11]; 38.8% in assay [12]. For the same molecule, the growth was 82.1% in [13]; 100% in [14]; 95.6% in assay [15]; 69% in assay [16]; 106% in [17]; 69% in assay [18]. Also, in [19], the growth is 83%.

In the case of `CCC(=O)Sc1ccccc1C(=O)Nc1ccc(Cl)cc1`, the growth in assay [1] is 46.1%; in assay [2], 52.7%; in [3], 55.4%; in assay [4] it was 76.5%; in assay [5], 34.5%; in [7], 67.3%. The growth is 76.5% in [8]; 57% in assay [9]; 84.7% in assay [20]; 74.3% in [10]; 19.4% in [11]; 6.61% (active) in [12]. Also, the growth is 67.2% in assay [13]; 88.2% in assay [14]; 56.4% in assay [15]; 35.5% in [16]; 49.7% in assay [17]; 94.7% in assay [18]. The growth in assay [19] was 42.4%.

With `Cc1ccc2c(ccc3c[n+]4c5ccccc5ccc4n32)c1`, the growth in assay [1] is 10.4%; in assay [2], 7.48% (active); in assay [3] it was 12.7%; in assay [4], 0.81% (active); in assay [5], 1.99% (active); in assay [6], -11.1% (active). Also, the growth in assay [7] is -33.4% (active); in [8] it was 4.82% (active); in [9] it was 27.4%; in assay [10] it was 20.7%; in [11], 6.39% (active); in assay [12] it was -45.5% (active). In addition, the growth is 19.6% in assay [13]; 28.9% in [14]; 1.4% (active) in [15]; -1.86% (active) in assay [16]; -3.04% (active) in assay [17]; -36% (active) in [18]. Also, the growth in assay [19] was 2.99% (active).

The values above are taken from PubChem BioAssay (NCI).
